Reference: PubChem BioAssay (NCATS)
Records with an inconclusive call do not appear. Active and inactive are the calls of the source. Calls follow the shape of the dose curve; as a rule, active = well fitted inhibition curve with a large enough effect; inconclusive = small, poorly fitted or top-dose-only effect; inactive = flat fitted curve, though single readings scatter.

Tests used:
CRL-7250 = normal cell line; assay: Cytotoxic Profiling of Annotated Libraries Using Quantitative High-Throughput Screening (AID 1296008); settings: Five cell lines viability, CellTiter-Glo ATP luminescence, 48-72 h; max response: hits give low values; as to max response: % is scaled to controls: 0 for no effect and ±100 for the full control effect
Procedure, shortened: (§1)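 Cytotoxicity was measured as CellTiter-Glo ATP luminescence, read after 10 min at room temperature. Compound treatment of the cells lasted 48 or 72 hr at 37 degrees Celsius in a qHTS format.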

HEK293 = assay: as above; settings: Five cell lines viability, CellTiter-Glo ATP luminescence, 48-72 h; max response: hits give low values
Procedure, shortened: as §1

HaCat = assay: as above; settings: Five cell lines viability, CellTiter-Glo ATP luminescence, 48-72 h; max response: hits give low values
Procedure, shortened: as §1

KB-3-1 = assay: as above; settings: Five cell lines viability, CellTiter-Glo ATP luminescence, 48-72 h; max response: hits give low values
Procedure, shortened: as §1

NIH3T3 = assay: as above; settings: Five cell lines viability, CellTiter-Glo ATP luminescence, 48-72 h; max response: hits give low values
Procedure, shortened: as §1

HEK293T = assay: qHTS assay to identify novel small-molecules to repurpose for Merkel cell carcinoma treatment (AID 1296009); settings: MCC and control cell lines, CellTiter-Glo viability, 72 h; series mostly up to 44.8 µM
Procedure, shortened: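 Cell viability measured by CellTiter-Glo following 72 hr compound treatment at 37 degree celsius, with NPC and MIPE libraries tested in 8- and 11-point concentration series.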
Also: nearly all actives have a fitted effect of over 60% in size.

C[C@@H](Nc1cc(NS(=O)(=O)N2CCC2)nc(SCc2cccc(F)c2F)n1)[C@@H](O)CO
inactive: max response (CRL-7250) 3.18% | outcome (HEK293) | max response (HaCat) 1.29% | max response (KB-3-1) -2.77% | outcome (NIH3T3) | Potency (HEK293T)

OCc1ccccc1O[C@@H]1O[C@H](CO)[C@@H](O)[C@H](O)[C@H]1O
inactive: max response (CRL-7250) -0.323% | outcome (HEK293) | max response (HaCat) -0.335% | max response (KB-3-1) 6.41% | max response (NIH3T3) -2.31% | Potency (HEK293T)

C=CC(C)(C)C1(CC2NC(=O)C3CCCN3C2=O)C(=O)Nc2cc3c(cc21)C=CC(C)(C)O3 (stereo not drawn)
inactive: max response (CRL-7250) -5.49% | outcome (HEK293) | max response (HaCat) -0.592% | max response (KB-3-1) 2.09% | outcome (NIH3T3) | Potency (HEK293T)

CC[C@H]1OC(=O)[C@H](C)[C@@H](O[C@H]2C[C@@](C)(OC)[C@@H](O)[C@H](C)O2)[C@H](C)[C@@H](O[C@@H]2O[C@H](C)C[C@H](N(C)C)[C@H]2O)[C@@](C)(O)C[C@@H](C)[C@@H]2N[C@@H](COCCOC)OC([C@H]2C)[C@]1(C)O
inactive: max response (CRL-7250) -11.1% | outcome (HEK293) | max response (HaCat) -20.8% | outcome (KB-3-1) | max response (NIH3T3) -6.11% | Potency (HEK293T)

COC(=O)C1=CO[C@@H](O[C@@H]2O[C@H](CO[C@@H]3O[C@H](COC(=O)/C=C/c4ccc(O)cc4)[C@@H](O)[C@H](O)[C@H]3O)[C@@H](O)[C@H](O)[C@H]2O)[C@@H]2C(CO)=CC[C@H]12
inactive: max response (CRL-7250) 4.68% | outcome (HEK293) | max response (HaCat) 0.423% | max response (KB-3-1) 6.83% | max response (NIH3T3) 0.0703% | Potency (HEK293T)

C=C1C(=O)O[C@H]2[C@H]1[C@@H](OC(=O)C(C)CO)C[C@@]1(C)[C@H](O)CCC(=O)[C@H]21 (stereo partly drawn)
inactive: max response (CRL-7250) -10.3% | outcome (HEK293) | max response (HaCat) -8.77% | outcome (KB-3-1) | max response (NIH3T3) -0.0339% | Potency (HEK293T)

CCNC(=O)[C@H]1O[C@H](n2cnc3c(NCC(c4ccccc4)c4ccccc4)nc(C(=O)NCCNC(=O)NC4CCN(c5ccccn5)CC4)nc32)[C@H](O)[C@@H]1O
inactive: max response (CRL-7250) -2.5% | outcome (HEK293) | max response (HaCat) -11.9% | max response (KB-3-1) 2.94% | max response (NIH3T3) 1.64% | Potency (HEK293T)

O=C(O)c1n[nH]c2c1C[C@H]1C[C@@H]21
inactive: max response (CRL-7250) -0.338% | outcome (HEK293) | max response (HaCat) 2.24% | max response (KB-3-1) 3.14% | max response (NIH3T3) -3.9% | Potency (HEK293T)

C=C1C(O[C@@H]2O[C@H](CO)[C@@H](O)[C@H](O)[C@@H]2O)CC2C(C)(C)C(O)CCC2(C)C1CC/C(C)=C\CO (stereo partly drawn)
inactive: max response (CRL-7250) -10.8% | outcome (HEK293) | max response (HaCat) -5.23% | outcome (KB-3-1) | max response (NIH3T3) -3.89% | Potency (HEK293T)

O=C(/C=C/c1ccc(O)c(O)c1)OCc1ccccc1O[C@@H]1O[C@H](CO)[C@@H](O)[C@H](O)[C@H]1O
inactive: max response (CRL-7250) -1.33% | outcome (HEK293) | max response (HaCat) 1.88% | max response (KB-3-1) 0.279% | max response (NIH3T3) -4.16% | Potency (HEK293T)

COc1cc(/C=C/C(=O)OC2CC3CCC2(C)C3(C)C)ccc1O (stereo not drawn)
inactive: outcome (CRL-7250) | outcome (HEK293) | max response (HaCat) -0.121% | max response (KB-3-1) 9.6% | outcome (NIH3T3) | Potency (HEK293T)

COC(=O)C1=CO[C@@H](O[C@@H]2O[C@H](CO)[C@@H](O)[C@H](O)[C@H]2O)[C@@H]2[C@@H](C)[C@@H](O)C[C@H]12
inactive: max response (CRL-7250) -3.5% | outcome (HEK293) | max response (HaCat) -10.2% | outcome (KB-3-1) | max response (NIH3T3) 2.94% | Potency (HEK293T)

CC(/C=C/C1(O)C(C)(C)CC(O)CC1(C)O)OC1OC(CO)C(O)C(O)C1O (stereo not drawn)
inactive: outcome (CRL-7250) | outcome (HEK293) | max response (HaCat) -8.69% | outcome (KB-3-1) | outcome (NIH3T3) | Potency (HEK293T)

Cc1ccc2c(c1)C=Cc1cc(C)ccc1C2c1cn(Cc2ccc(C(=O)Nc3nn[nH]n3)o2)c(=O)[nH]c1=S
inactive: outcome (CRL-7250) | outcome (HEK293) | max response (HaCat) -1.86% | outcome (KB-3-1) | max response (NIH3T3) -7.39% | Potency (HEK293T)

C=C1[C@H]2CC[C@]3(O)[C@@](CC[C@@H]4[C@](C)(C(=O)O)CCC[C@]43C)(C2)[C@H]1OC(=O)/C(C)=C\C
inactive: max response (CRL-7250) 2.63% | outcome (HEK293) | max response (HaCat) -13.2% | outcome (KB-3-1) | max response (NIH3T3) 0.4% | Potency (HEK293T)

CC(C)[C@@H](C)/C=C/[C@@H](C)[C@H]1CC[C@H]2C3=CC=C4C[C@@H](O)CC[C@]4(C)[C@H]3CC[C@]12C
inactive: max response (CRL-7250) -9.59% | outcome (HEK293) | max response (HaCat) -1.06% | outcome (KB-3-1) | max response (NIH3T3) -4.11% | Potency (HEK293T)

C/C=C(/C)C(=O)O[C@H]1C=C(C)C[C@H](OC(=O)c2ccc(O)cc2)C2[C@](O)(C(C)C)CC[C@@]21C (stereo partly drawn)
inactive: max response (CRL-7250) -4.39% | outcome (HEK293) | max response (HaCat) -13.2% | outcome (KB-3-1) | max response (NIH3T3) -3.12% | Potency (HEK293T)

CC1=C(CC(=O)O)c2cc(F)ccc2C1=Cc1ccc(S(C)(=O)=O)cc1
inactive: outcome (CRL-7250) | outcome (HEK293) | max response (HaCat) -6.44% | outcome (KB-3-1) | max response (NIH3T3) 4% | Potency (HEK293T)
